# Compounds without any hit were thinned out: in the full panel of roughly 83,000, 20% have a hit.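 Values shown are percent growth following 48 h exposure of cells in 96-well plates to a single concentration of compound; below 10 was considered active.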 The source made the active and inactive calls.
# Legend:
# Assay in all cases: NCI-60 one-dose screen, 48 h (100 = growth as untreated, 0 = no growth, -100 = all killed)
# Settings in all cases: 10 µM unless noted
# [1] = system: NCI-H23 lung
# [2] = system: NCI-H226 lung
# [3] = system: NCI-H322M lung
# [4] = system: HOP-62 NSCLC
# [5] = system: NCI-H460 lung
# [6] = system: HOP-92 NSCLC
# [7] = system: NCI-H522 lung
# [8] = system: A549/ATCC NSCLC
# [9] = system: 786-0 renal
# [10] = system: COLO 205 colon
# [11] = system: DU-145 prostate
# [12] = system: K-562 leukemia
# [13] = system: MALME-3M melanoma
# [14] = system: MDA-MB-231 breast
# [15] = system: RXF 393 renal
# [16] = system: SF-268 CNS
# [17] = system: SF-295 CNS
# [18] = system: SF-539 CNS
# [19] = system: UACC-257 melanoma
# [20] = system: M14 melanoma
Compound,growth [1],growth [2],growth [3],growth [4],growth [5],growth [6],growth [7],growth [8],growth [9],growth [10],growth [11],growth [12],growth [13],growth [14],growth [15],growth [16],growth [17],growth [18],growth [19],growth [20]
CC1=NN(c2ccc(Cl)cc2)CC1(C)N=O (stereo not drawn),88.4% (inactive),76.9% (inactive),99.9% (inactive),95.8% (inactive),95.9% (inactive),83.3% (inactive),44.5% (inactive),99.9% (inactive),73.1% (inactive),67.3% (inactive),83.9% (inactive),40.1% (inactive),68.5% (inactive),78.3% (inactive),32.7% (inactive),94.9% (inactive),101% (inactive),91% (inactive),90% (inactive),64.9% (inactive)
N=C(N)c1ccc(-c2ccc(-c3ccc(Cl)cc3Cl)s2)cc1F,18.9% (inactive),93.2% (inactive),-43.8% (active),,-72.4% (active),43% (inactive),-44.2% (active),-55.8% (active),-78.8% (active),-47.2% (active),-82.4% (active),-22.6% (active),-2.93% (active),-79.5% (active),50.1% (inactive),1.95% (active),-79.5% (active),-95.4% (active),18.6% (inactive),-15.1% (active)
OC(c1ccccc1)(c1ccccc1)c1ccccc1-c1ccccc1,83.9% (inactive),91.9% (inactive),101% (inactive),,93.1% (inactive),67.1% (inactive),75.9% (inactive),81.8% (inactive),95.9% (inactive),81% (inactive),96.2% (inactive),96.5% (inactive),120% (inactive),84.4% (inactive),103% (inactive),90.6% (inactive),109% (inactive),112% (inactive),101% (inactive),99.4% (inactive)
COc1ccc(C2=NN(C(=O)c3cc(OC)c(OC)c(OC)c3)C(c3ccc(N(C)C)cc3)C2)cc1 (stereo not drawn),26.4% (inactive),20.6% (inactive),48.3% (inactive),,3.74% (active),21.6% (inactive),-32.4% (active),30% (inactive),13.6% (inactive),5.9% (active),10.7% (inactive),44.2% (inactive),84% (inactive),9.57% (active),-18.5% (active),46.6% (inactive),1.04% (active),-37% (active),62.6% (inactive),2.04% (active)
CS(=O)(=O)Nc1cc(-c2ccc3ncnc(Nc4ccc5c(cnn5Cc5cccnc5)c4)c3c2)cnc1Cl,55.8% (inactive),76.4% (inactive),68.7% (inactive),,79.8% (inactive),-10% (active),44.2% (inactive),83.7% (inactive),62.9% (inactive),68.3% (inactive),63.4% (inactive),57.7% (inactive),5.01% (active),47.6% (inactive),44.4% (inactive),27.9% (inactive),81.8% (inactive),41.4% (inactive),64.5% (inactive),41% (inactive)
COc1ccc(C2C3=C(COC3=O)N(CCO)c3cc4c(cc32)OCCO4)cc1OC (stereo not drawn),34.3% (inactive),41.2% (inactive),51.4% (inactive),,10.4% (inactive),40.8% (inactive),-13.9% (active),51.2% (inactive),27.7% (inactive),-4.68% (active),14.6% (inactive),27.6% (inactive),41.7% (inactive),56.8% (inactive),5.27% (active),51.7% (inactive),3.18% (active),-2.02% (active),44.1% (inactive),13.6% (inactive)
CCOC(=O)c1c(NC(=O)c2ccc(C(C)(C)C)cc2)sc2cc(O)ccc12,89.8% (inactive),87.9% (inactive),87.1% (inactive),,98.1% (inactive),96.8% (inactive),96.1% (inactive),91.9% (inactive),-92% (active),110% (inactive),97.7% (inactive),43.4% (inactive),98.7% (inactive),110% (inactive),115% (inactive),102% (inactive),105% (inactive),90.9% (inactive),97.3% (inactive),86.6% (inactive)
O=C(c1ccc(F)c(Cl)c1)N1c2ccccc2Sc2ccccc21,78.5% (inactive),77.3% (inactive),102% (inactive),,99.5% (inactive),37% (inactive),42.5% (inactive),65.6% (inactive),79.8% (inactive),44.7% (inactive),90.3% (inactive),21.5% (inactive),64.1% (inactive),61% (inactive),70.8% (inactive),66.8% (inactive),64.3% (inactive),62.3% (inactive),61% (inactive),53.1% (inactive)
O=C(N/N=C/c1ccc(Cl)cc1Cl)c1ccc2nc(-c3ccc(Cl)cc3)[nH]c2c1,-0.367% (active),99.3% (inactive),27.7% (inactive),,-33.6% (active),28.1% (inactive),63.2% (inactive),-26.7% (active),-42.1% (active),-23.9% (active),30.5% (inactive),8.67% (active),-58.7% (active),9.48% (active),18.9% (inactive),38% (inactive),-49.3% (active),37.1% (inactive),31.7% (inactive),19.7% (inactive)
CC(=O)c1c(Nc2ccc(F)c(F)c2F)[nH]c2c(F)cc(F)cc2c1=O,-3.83% (active),-15.6% (active),4.47% (active),,2.98% (active),-18.8% (active),-11.1% (active),4.48% (active),12.1% (inactive),-65% (active),18.1% (inactive),7.47% (active),-22.6% (active),-1.7% (active),-4.56% (active),17.9% (inactive),-35.3% (active),1.53% (active),-18.4% (active),2.68% (active)
Cc1ccc(/C=C2\CN(C(=O)C(Cl)Cl)C/C(=C\c3ccc(C)cc3)C2=O)cc1,-35.9% (active),-11.7% (active),-53.7% (active),-16.4% (active),-56.1% (active),-47.9% (active),-37.3% (active),2.86% (active),-68.6% (active),-63% (active),-82.7% (active),-0.0477% (active),-56.5% (active),-3.27% (active),-88.1% (active),-20.4% (active),-7.46% (active),-86.4% (active),-33.1% (active),-65.6% (active)
COC(=O)Cc1nc(C#N)c(N(C)C)o1,95.4% (inactive),96.3% (inactive),97.2% (inactive),,101% (inactive),95.9% (inactive),90.3% (inactive),95.8% (inactive),97.6% (inactive),104% (inactive),112% (inactive),91.1% (inactive),105% (inactive),100% (inactive),106% (inactive),94.8% (inactive),100% (inactive),99% (inactive),95.7% (inactive),103% (inactive)
Clc1ccc(-c2nc(-c3c[nH]c4ncccc34)cs2)cc1,35% [100 µM] (inactive),47.7% [100 µM] (inactive),61.7% [100 µM] (inactive),,72.5% [100 µM] (inactive),-42.4% [100 µM] (active),71.7% [100 µM] (inactive),55.2% [100 µM] (inactive),34.6% [100 µM] (inactive),93.2% [100 µM] (inactive),79.6% [100 µM] (inactive),100% [100 µM] (inactive),73% [100 µM] (inactive),31.1% [100 µM] (inactive),18.5% [100 µM] (inactive),40.9% [100 µM] (inactive),18.6% [100 µM] (inactive),20.6% [100 µM] (inactive),105% [100 µM] (inactive),70.3% [100 µM] (inactive)
N=c1c2c(=N)n3c(nc2nc2n1-c1ccccc1Sc1ccccc1-2)sc1cc(Cl)ccc13,7.38% (active),32.9% (inactive),47.1% (inactive),76.8% (inactive),13.8% (inactive),-14.1% (active),4.09% (active),14% (inactive),30% (inactive),44.8% (inactive),32.4% (inactive),34.9% (inactive),12.7% (inactive),32.1% (inactive),26.5% (inactive),38.3% (inactive),12.8% (inactive),55.4% (inactive),-5.42% (active),28.8% (inactive)
O=C(Nc1ncc(Cc2ccccc2Cl)s1)c1cccs1,80.3% (inactive),85.1% (inactive),78% (inactive),,57.7% (inactive),58.6% (inactive),51.9% (inactive),54.1% (inactive),86.1% (inactive),85.8% (inactive),82.6% (inactive),16.9% (inactive),69.1% (inactive),88.7% (inactive),82.2% (inactive),76.4% (inactive),65.2% (inactive),95.8% (inactive),92.6% (inactive),62.3% (inactive)

# Source: PubChem BioAssay (NCI)
